This note sets out measurements from paper PMC7862700, “An all-to-all approach to the identification of sequence-specific readers for epigenetic DNA modifications on cytosine”.

Assay in all cases: DAPPL (digital affinity profiling via proximity ligation, sequencing); 10 mM Tris-HCl pH 7.5, 50 mM NaCl, 1 mM DTT, 4% glycerol, room temperature, 30 min; GST-TFs on glutathione beads, 16-mer random dsDNA library, 0.1% formaldehyde crosslink after washing; high values mean tight binding
One assay concerns the target T1, FLI1 (Homo sapiens, UniProt Q01543 1-452).
T1 sequence: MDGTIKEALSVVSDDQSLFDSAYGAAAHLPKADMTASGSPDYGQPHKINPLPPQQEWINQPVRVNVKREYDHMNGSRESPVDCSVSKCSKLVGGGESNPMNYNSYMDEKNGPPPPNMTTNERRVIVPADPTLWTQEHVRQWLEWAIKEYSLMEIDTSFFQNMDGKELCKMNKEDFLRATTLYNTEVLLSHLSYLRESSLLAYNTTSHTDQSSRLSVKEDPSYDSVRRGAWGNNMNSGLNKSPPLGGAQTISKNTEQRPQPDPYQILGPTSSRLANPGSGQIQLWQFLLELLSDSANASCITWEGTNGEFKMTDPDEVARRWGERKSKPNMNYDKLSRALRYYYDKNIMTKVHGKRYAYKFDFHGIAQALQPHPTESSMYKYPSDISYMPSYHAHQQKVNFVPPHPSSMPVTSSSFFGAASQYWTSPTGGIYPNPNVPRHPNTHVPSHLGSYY
As to conditions: protein: recombinant; tags: N-terminal GST; dsDNA, one strand shown. The procedure, abridged: (§1)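 In yeast, human transcription factors were expressed with a GST fusion, then pulled down on glutathione beads and given DNA barcodes. Pooled with a tag-only sample, they were exposed to 200 nmole of a 16-mer random double-stranded DNA library (Tris/NaCl/DTT/glycerol buffer, room temperature, 30 min), washed, crosslinked with 0.1% formaldehyde, proximity-ligated using BsaI/T4 ligase for 1 h at 37 °C, PCR-amplified and read on an Illumina NextSeq500. Each hexamer's frequency of reads for a factor, divided by the matching frequency for the tag-only sample, gives the binding signal.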

In another assay the target is T2, ELK1 (Homo sapiens, UniProt P19419 1-428).
T2 sequence: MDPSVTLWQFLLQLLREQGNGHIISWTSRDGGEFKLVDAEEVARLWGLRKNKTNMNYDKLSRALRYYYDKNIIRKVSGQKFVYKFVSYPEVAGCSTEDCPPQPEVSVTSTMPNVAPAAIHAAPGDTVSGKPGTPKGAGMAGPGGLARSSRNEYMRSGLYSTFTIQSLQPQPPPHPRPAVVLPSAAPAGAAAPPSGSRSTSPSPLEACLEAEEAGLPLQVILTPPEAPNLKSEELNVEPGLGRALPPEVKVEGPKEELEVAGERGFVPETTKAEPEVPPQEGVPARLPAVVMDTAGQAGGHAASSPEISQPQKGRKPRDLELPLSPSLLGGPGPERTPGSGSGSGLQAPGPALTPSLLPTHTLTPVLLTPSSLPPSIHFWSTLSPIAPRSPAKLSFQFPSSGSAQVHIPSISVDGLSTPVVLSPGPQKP
As to conditions: protein: recombinant; tags: N-terminal GST; dsDNA, one strand shown. The procedure, abridged:
as §1

The next assay has as its target T3, GABPA (Homo sapiens, UniProt Q06546 1-454).
T3 sequence: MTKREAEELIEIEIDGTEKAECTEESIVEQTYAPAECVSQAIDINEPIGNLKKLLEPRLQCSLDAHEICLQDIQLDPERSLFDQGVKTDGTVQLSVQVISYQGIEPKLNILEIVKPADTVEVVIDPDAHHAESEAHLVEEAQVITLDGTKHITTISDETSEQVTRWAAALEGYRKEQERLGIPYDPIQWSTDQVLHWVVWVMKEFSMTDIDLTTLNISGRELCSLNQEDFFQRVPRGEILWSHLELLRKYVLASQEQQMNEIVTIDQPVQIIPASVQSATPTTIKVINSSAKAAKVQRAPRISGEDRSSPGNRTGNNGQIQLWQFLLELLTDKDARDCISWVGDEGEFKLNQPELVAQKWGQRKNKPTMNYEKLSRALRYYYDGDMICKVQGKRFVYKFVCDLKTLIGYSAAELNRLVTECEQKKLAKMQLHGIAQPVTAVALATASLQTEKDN
Particulars: protein: recombinant; tags: N-terminal GST; dsDNA, one strand shown. The procedure, abridged:
as §1

The target of a further assay is T4, ERG (Homo sapiens, UniProt P11308 1-479).
T4 sequence: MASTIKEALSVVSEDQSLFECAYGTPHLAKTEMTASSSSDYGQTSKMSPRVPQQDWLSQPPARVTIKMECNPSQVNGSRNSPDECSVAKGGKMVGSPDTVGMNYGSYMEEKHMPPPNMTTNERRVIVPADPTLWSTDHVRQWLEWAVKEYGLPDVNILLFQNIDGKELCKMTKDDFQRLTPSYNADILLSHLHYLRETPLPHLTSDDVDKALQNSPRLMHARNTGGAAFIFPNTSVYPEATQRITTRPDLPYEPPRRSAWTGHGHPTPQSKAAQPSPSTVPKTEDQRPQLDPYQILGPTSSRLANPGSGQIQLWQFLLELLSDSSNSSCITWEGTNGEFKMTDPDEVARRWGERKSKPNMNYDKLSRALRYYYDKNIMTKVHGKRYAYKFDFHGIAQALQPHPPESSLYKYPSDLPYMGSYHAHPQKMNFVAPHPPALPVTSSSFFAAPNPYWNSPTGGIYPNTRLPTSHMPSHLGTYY
As to conditions: protein: recombinant; tags: N-terminal GST; dsDNA, one strand shown. The procedure, abridged:
as §1

For the next assay, the target named is ELF1 (Homo sapiens, UniProt P32519 1-619). As to conditions: protein: recombinant; tags: N-terminal GST; dsDNA, one strand shown. The procedure, abridged: as §1
The target in the next assay is T5, EHF (Homo sapiens, UniProt Q9NZC4 1-300).
T5 sequence: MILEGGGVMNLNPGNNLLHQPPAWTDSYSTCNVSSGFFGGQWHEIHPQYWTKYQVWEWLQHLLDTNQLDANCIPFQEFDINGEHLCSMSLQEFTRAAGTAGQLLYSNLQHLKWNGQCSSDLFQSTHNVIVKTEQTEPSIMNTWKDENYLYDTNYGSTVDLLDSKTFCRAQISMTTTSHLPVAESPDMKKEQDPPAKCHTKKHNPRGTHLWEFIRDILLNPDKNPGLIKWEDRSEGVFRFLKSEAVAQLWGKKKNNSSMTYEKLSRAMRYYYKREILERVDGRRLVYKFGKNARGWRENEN
Particulars: protein: recombinant; tags: N-terminal GST; dsDNA, one strand shown. The procedure, abridged:
as §1

For a further assay, the target named is SPI1 (Homo sapiens, UniProt P17947 1-270). Particulars: protein: recombinant; tags: N-terminal GST; dsDNA, one strand shown. The procedure, abridged:
as §1

In the next assay the target is SPIB (Homo sapiens, UniProt Q01892 1-262). As to conditions: protein: recombinant; tags: N-terminal GST; dsDNA, one strand shown. The procedure, abridged:
as §1

A further assay deals with T6, ELK3 (Homo sapiens, UniProt P41970 1-407).
T6 sequence: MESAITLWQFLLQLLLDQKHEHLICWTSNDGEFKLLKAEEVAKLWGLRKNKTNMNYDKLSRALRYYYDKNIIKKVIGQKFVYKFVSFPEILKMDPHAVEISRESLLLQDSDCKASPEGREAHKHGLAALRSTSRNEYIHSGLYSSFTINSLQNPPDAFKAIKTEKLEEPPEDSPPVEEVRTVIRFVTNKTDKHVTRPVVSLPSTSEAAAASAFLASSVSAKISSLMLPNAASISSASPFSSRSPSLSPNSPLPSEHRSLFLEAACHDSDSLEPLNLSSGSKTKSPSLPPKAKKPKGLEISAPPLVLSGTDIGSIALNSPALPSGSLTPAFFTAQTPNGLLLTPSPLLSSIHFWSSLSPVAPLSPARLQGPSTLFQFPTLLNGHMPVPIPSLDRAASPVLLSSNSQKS
Particulars: protein: recombinant; tags: N-terminal GST; dsDNA, one strand shown. The procedure, abridged:
as §1

Another assay deals with T7, FEV (Homo sapiens, UniProt Q99581 1-238).
T7 sequence: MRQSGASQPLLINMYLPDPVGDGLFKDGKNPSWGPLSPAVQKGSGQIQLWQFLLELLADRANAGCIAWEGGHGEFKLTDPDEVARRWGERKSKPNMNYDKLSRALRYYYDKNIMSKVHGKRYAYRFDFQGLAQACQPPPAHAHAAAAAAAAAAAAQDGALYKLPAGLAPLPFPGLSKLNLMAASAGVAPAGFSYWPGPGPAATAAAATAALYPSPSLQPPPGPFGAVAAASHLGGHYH
As to conditions: protein: recombinant; tags: N-terminal GST; dsDNA, one strand shown. The procedure, abridged: as §1

For a further assay, the target named is ETV5 (Homo sapiens, UniProt P41161 1-510). Particulars: protein: recombinant; tags: N-terminal GST; dsDNA, one strand shown. The procedure, abridged:
as §1

The next assay deals with HSF1 (Homo sapiens, UniProt Q00613 1-529). Particulars: protein: recombinant; tags: N-terminal GST; chain copies: 3; dsDNA, one strand shown. The procedure, abridged:
as §1

A further assay has as its target T8, SPIC (Homo sapiens, UniProt Q8N5J4 1-248).
T8 sequence: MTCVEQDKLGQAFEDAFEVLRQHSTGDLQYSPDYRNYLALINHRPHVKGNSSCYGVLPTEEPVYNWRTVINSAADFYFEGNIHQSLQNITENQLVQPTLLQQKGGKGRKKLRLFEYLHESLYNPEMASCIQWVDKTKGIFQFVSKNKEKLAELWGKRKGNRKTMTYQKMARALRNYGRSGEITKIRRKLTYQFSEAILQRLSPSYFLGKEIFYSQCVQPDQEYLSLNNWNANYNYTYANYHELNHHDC
As to conditions: protein: recombinant; tags: N-terminal GST; dsDNA, one strand shown. The procedure, abridged: as §1

For a further assay, the target named is ELF4 (Homo sapiens, UniProt Q99607 1-663). Particulars: protein: recombinant; tags: N-terminal GST; dsDNA, one strand shown. The procedure, abridged:
as §1

The target of another assay is T9, ELK4 (Homo sapiens, UniProt P28324-2 1-405).
T9 sequence: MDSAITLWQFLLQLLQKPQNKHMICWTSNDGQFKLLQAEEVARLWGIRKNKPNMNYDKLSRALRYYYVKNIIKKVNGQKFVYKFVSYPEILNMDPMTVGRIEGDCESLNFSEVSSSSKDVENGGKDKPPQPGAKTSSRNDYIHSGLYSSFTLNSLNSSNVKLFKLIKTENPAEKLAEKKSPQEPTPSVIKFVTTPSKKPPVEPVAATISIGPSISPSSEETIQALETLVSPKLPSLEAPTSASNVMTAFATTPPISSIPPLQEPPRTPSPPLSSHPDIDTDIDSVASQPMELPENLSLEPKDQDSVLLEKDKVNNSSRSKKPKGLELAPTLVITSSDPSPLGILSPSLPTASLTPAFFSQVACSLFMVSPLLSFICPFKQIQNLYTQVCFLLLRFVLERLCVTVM
As to conditions: protein: recombinant; tags: N-terminal GST; dsDNA, one strand shown. The procedure, abridged:
as §1

A further assay deals with T10, ETV2 (Homo sapiens, UniProt O00321 1-342).
T10 sequence: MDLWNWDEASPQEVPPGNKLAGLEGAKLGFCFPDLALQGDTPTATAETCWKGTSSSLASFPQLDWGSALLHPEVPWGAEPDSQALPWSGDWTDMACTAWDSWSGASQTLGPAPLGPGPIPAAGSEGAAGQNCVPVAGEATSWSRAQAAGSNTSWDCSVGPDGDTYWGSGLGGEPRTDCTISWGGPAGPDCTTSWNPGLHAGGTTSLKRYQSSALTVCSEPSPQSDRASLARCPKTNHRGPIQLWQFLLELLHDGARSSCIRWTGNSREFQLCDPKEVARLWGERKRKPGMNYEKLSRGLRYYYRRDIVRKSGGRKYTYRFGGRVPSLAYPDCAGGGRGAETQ
As to conditions: protein: recombinant; tags: N-terminal GST; dsDNA, one strand shown. The procedure, abridged:
as §1

In another assay the target is T11, ELF3 (Homo sapiens, UniProt P78545 1-371).
T11 sequence: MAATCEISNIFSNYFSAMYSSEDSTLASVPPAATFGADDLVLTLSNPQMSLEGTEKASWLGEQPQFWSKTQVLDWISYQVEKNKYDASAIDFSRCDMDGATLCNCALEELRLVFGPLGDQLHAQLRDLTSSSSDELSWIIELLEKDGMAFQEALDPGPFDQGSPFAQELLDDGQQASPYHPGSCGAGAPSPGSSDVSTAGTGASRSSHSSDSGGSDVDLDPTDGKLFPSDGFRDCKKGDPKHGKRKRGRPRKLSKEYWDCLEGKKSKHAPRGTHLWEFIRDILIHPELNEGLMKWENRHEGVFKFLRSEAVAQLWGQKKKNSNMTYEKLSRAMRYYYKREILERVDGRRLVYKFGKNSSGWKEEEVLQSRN
Particulars: protein: recombinant; tags: N-terminal GST; dsDNA, one strand shown. The procedure, abridged:
as §1

The next assay concerns the target CRX (Homo sapiens, UniProt O43186 1-299). As to conditions: protein: recombinant; tags: N-terminal GST; dsDNA, one strand shown. The procedure, abridged: as §1
Another assay addresses ETV1 (Homo sapiens, UniProt P50549 1-477). As to conditions: protein: recombinant; tags: N-terminal GST; dsDNA, one strand shown. The procedure, abridged:
as §1

Chain of ELF1 (P32519 whole entry): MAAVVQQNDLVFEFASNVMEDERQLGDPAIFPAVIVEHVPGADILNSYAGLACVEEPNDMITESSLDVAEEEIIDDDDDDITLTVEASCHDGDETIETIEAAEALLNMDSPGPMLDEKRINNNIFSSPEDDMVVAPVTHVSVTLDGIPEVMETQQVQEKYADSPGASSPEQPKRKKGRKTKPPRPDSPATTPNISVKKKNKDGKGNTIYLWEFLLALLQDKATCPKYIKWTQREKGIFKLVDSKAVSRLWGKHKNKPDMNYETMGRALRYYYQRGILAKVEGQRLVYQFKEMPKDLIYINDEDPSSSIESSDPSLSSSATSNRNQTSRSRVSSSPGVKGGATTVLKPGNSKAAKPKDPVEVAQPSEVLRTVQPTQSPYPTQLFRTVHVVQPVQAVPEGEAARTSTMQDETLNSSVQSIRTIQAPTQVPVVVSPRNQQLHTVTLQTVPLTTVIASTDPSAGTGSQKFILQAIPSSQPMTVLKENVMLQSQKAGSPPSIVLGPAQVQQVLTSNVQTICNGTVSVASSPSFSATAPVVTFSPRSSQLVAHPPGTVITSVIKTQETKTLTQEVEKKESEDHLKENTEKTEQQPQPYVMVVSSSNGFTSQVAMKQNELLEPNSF
Chain of CRX (O43186 whole entry): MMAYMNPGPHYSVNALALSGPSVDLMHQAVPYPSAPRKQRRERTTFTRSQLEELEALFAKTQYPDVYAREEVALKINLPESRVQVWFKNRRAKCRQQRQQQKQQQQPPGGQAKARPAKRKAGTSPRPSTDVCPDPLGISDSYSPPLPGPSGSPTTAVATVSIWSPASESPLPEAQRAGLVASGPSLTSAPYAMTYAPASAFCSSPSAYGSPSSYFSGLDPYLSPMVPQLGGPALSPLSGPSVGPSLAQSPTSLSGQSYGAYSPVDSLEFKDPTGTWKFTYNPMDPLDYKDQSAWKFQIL
Chain of ELF4 (Q99607 whole entry): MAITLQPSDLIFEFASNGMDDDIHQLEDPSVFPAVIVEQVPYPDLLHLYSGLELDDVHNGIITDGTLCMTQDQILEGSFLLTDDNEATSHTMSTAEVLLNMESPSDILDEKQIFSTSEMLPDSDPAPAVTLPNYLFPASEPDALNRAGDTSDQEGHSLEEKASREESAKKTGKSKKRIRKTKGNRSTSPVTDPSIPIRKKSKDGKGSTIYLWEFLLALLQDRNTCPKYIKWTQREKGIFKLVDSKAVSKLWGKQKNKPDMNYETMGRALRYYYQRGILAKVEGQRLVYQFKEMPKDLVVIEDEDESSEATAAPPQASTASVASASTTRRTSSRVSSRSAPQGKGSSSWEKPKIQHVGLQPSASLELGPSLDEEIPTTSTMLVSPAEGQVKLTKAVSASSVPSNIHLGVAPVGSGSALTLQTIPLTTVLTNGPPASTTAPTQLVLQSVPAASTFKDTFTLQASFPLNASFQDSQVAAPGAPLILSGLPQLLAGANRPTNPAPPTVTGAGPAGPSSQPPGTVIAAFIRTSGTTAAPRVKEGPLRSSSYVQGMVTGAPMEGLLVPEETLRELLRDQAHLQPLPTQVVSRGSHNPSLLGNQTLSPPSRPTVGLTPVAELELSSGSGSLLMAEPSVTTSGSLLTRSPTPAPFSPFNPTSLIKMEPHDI
Chain of HSF1 (Q00613 whole entry): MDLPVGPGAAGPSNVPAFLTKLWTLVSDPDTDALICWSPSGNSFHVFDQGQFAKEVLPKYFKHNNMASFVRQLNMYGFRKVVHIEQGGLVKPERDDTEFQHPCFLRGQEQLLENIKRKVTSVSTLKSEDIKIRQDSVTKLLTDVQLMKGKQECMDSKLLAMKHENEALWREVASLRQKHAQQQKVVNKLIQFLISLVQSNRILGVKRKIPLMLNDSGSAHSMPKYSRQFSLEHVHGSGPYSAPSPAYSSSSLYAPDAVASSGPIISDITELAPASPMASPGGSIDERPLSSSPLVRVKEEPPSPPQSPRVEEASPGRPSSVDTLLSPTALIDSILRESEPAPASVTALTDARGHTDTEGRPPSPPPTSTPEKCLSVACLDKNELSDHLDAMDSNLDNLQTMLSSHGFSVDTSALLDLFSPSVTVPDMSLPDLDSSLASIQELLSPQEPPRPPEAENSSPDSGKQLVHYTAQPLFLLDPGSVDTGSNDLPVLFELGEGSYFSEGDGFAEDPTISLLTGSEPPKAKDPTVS
Chain of ETV5 (P41161 whole entry): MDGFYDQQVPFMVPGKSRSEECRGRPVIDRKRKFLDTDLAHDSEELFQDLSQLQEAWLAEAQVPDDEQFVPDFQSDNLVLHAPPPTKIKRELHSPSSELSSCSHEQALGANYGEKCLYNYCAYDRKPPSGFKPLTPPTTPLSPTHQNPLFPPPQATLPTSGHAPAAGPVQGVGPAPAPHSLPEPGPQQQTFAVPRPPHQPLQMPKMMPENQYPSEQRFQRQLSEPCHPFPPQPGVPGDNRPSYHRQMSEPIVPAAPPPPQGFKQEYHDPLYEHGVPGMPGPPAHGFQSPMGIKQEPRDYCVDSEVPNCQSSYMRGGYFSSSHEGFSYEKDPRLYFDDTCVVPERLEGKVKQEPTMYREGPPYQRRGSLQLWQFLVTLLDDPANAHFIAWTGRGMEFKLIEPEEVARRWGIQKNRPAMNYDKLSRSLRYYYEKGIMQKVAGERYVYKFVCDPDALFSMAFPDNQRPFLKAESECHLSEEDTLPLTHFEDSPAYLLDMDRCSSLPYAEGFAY
Chain of ETV1 (P50549 whole entry): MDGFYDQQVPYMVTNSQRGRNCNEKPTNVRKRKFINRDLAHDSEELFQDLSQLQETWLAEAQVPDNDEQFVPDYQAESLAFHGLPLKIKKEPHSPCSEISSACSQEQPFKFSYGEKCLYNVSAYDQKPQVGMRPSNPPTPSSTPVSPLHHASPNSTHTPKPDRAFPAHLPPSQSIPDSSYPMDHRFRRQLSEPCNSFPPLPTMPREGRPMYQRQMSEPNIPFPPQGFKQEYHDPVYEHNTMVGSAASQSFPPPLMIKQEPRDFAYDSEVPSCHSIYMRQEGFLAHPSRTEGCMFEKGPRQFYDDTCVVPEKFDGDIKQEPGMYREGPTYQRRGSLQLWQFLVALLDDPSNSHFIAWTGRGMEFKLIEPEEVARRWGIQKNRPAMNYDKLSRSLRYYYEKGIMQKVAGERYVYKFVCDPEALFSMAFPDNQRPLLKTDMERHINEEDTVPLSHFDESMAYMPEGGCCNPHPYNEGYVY
Chain of SPIB (Q01892 whole entry): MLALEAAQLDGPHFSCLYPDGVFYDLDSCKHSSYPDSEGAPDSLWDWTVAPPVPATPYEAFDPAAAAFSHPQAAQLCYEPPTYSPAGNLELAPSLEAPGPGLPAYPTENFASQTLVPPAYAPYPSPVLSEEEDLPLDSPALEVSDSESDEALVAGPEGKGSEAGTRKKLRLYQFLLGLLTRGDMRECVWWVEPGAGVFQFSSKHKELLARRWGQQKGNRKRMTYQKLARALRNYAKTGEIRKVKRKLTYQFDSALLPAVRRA

On to AAGTTT, for which the binding signal was 1.42 fold enrichment (6-mer frequency, TF over GST control) in the assay with FLI1; 1.48 fold enrichment (6-mer frequency, TF over GST control) with ELK1; 1.42 fold enrichment (6-mer frequency, TF over GST control) with GABPA; 1.36 fold enrichment (6-mer frequency, TF over GST control) with ERG; 1.37 fold enrichment (6-mer frequency, TF over GST control) with ELF1; 1.5 fold enrichment (6-mer frequency, TF over GST control) with EHF. For the same sequence, the binding signal in the assay with SPI1 is 1.45 fold enrichment (6-mer frequency, TF over GST control); with SPIB, 1.6 fold enrichment (6-mer frequency, TF over GST control); with ELK3, 1.44 fold enrichment (6-mer frequency, TF over GST control); with FEV it was 1.35 fold enrichment (6-mer frequency, TF over GST control); with ETV5 it was 1.37 fold enrichment (6-mer frequency, TF over GST control); in the assay with HSF1, 1.5 fold enrichment (6-mer frequency, TF over GST control). Besides, the binding signal in the assay with SPIC was 1.29 fold enrichment (6-mer frequency, TF over GST control); with ELF4 it was 1.39 fold enrichment (6-mer frequency, TF over GST control); with ELK4, 1.27 fold enrichment (6-mer frequency, TF over GST control); with ETV2, 1.44 fold enrichment (6-mer frequency, TF over GST control); in the assay with ELF3 it was 1.35 fold enrichment (6-mer frequency, TF over GST control); in the assay with CRX, 1.38 fold enrichment (6-mer frequency, TF over GST control). For the same sequence, the binding signal in the assay with ETV1 is 1.51 fold enrichment (6-mer frequency, TF over GST control).
